This is part of a sample that, as a whole, favours compounds with a hit. Of some 79,000 tested, about 15% had one in any assay. Rule as the data show it: active = growth inhibition above about 70%; inactive = the rest.
How the values were obtained:
[1] = NCI Yeast Anticancer Drug Screen. Data for the rad50 strain (AID 155);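 also: 0% = growth of vehicle-only cultures of the same strain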; conditions: S. cerevisiae rad50 strain growth inhibition; at 50.0 µM; hits give high values
Summary of the method: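 Cells are treated with compound, grown, and their growth is then scored against vehicle-only cultures of the same repair-deficient yeast strain.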

[2] = NCI Yeast Anticancer Drug Screen. Data for the mec2-1 strain (AID 157); conditions: S. cerevisiae mec2-1 strain, at 50.0 µM, hits give high values
Summary of the method: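 Each compound was tested on mec2-1 yeast, a strain altered in DNA damage repair or cell cycle control. Growth inhibition is reported relative to vehicle.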

[3] = NCI Yeast Anticancer Drug Screen. Data for the sgs1 mgt1 strain (AID 161);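 also: 0% = growth of cultures given vehicle only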; conditions: S. cerevisiae sgs1 mgt1 strain, at 50.0 µM, hits give high values
Summary of the method: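 Inhibition of yeast growth, normalised to vehicle-treated controls, is reported for a strain bearing genetic alterations in DNA damage repair.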

[4] = NCI Yeast Anticancer Drug Screen. Data for the cln2 rad14 strain (AID 165);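 also: 0% = growth equal to vehicle treated cultures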; conditions: S. cerevisiae cln2 rad14 strain, at 50.0 µM, hits give high values
Summary of the method: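 Test compounds were added to cln2 rad14 yeast cultures; inhibition of growth was then determined by comparison with vehicle treatment.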

[5] = NCI Yeast Anticancer Drug Screen. Data for the bub3 strain (AID 167); conditions: S. cerevisiae bub3 mutant strain, at 50.0 µM, hits give high values
Summary of the method: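 Part of a panel of yeast mutants defective in DNA damage repair or cell cycle regulation. Each strain is grown with compound, and inhibition is calculated relative to solvent-treated cultures.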

[6] = NCI Yeast Anticancer Drug Screen. Data for the mlh1 rad18 strain (AID 175); conditions: S. cerevisiae mlh1 rad18 strain growth inhibition; at 50.0 µM; hits give high values
Summary of the method: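 Inhibition values reflect reduced growth of mutant yeast versus vehicle-treated controls following compound exposure; the mutations affect DNA damage repair.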

Measured: growth inhibition

CC(=O)O[C@@H]1[C@@H](C)[C@]2(CC(c3ccoc3)OC2O)C2CCC3O[C@]3(C)[C@]2(C)[C@@H]1OC(C)=O (stereo not given in full)
inactive: [1] -16% | [2] -20.1% | [3] -42.6% | [4] -12.2% | [5] -39.5% | [6] -28.4%

CCC(C)(C1CCC(=O)CC1)C1CCC(=O)CC1
inactive: [1] 33.6% | [2] -5.75% | [3] -0.7% | [4] -7% | [5] -0.75% | [6] 7.85%

[O-]/[N+](=C\c1ccccc1)[C@H](COCc1ccccc1)c1ccccc1
inactive: [1] -21.8% | [2] -17.1% | [3] -23.8% | [4] -13.5% | [5] -2.75% | [6] -5.5%

CC(=S)N=Cc1c(C)[nH]n(-c2ccccc2)c1=O
inactive: [1] -49.4% | [2] -29.8% | [3] -41.4% | [4] 19.6% | [5] -57.7% | [6] -31.9%

CC(=O)c1nc2ccccc2n1CC(=O)c1ccc([N+](=O)[O-])cc1
inactive: [1] -0.65% | [2] 8.7% | [3] 6.2% | [4] -8% | [5] 3.45% | [6] -8.1%

Cc1cccc(/C=C/C(=O)C(C)CN(C)C)c1 (stereo not given)
inactive: [1] 41.4% | [2] 15.6% | [3] 63% | [4] 30.4% | [5] 28.6% | [6] 39.5%

Cc1cc[n+](-c2nc3c([O-])n(C)c(=O)n(C)c-3n2)cc1
inactive: [1] 0.65% | [2] 10.6% | [3] 6% | [4] -40.2% | [5] 8.95% | [6] 19.4%

N#Cc1cc(Cl)ccc1N=Cc1c(Cl)cccc1Cl
inactive: [1] 19.4% | [2] 16.5% | [3] 39.4% | [4] 14.6% | [5] -6.55% | [6] 12.8%

COc1ccc(NCC(=O)Nn2c(-c3ccccc3)nc3ccccc3c2=O)cc1
inactive: [1] -37% | [2] -48.2% | [3] 4% | [4] 0.4% | [5] 4.15% | [6] -18.4%

CCCCC(C=O)(CC)CCC#N (stereo not given)
inactive: [1] 45.1% | [2] -2.55% | [3] 46.3% | [4] -17.9% | [5] -16.1% | [6] 42.2%

Clc1ccc(SCc2csc(-c3ccc(Cl)cc3)n2)cc1
inactive: [1] -27.5% | [2] -41.8% | [3] -19.1% | [4] -27.8% | [5] -6.8% | [6] -29.8%

Cc1cc(NC(=O)NC(=O)c2ccccc2NC(=O)CN)ccc1Oc1ncc(Br)cn1
inactive: [1] 6% | [2] -13.8% | [3] 40.3% | [4] 11.4% | [5] 15.1% | [6] -43.5%

Nc1cccc(Nc2nc3ccccc3nc2NS(=O)(=O)c2ccccc2)c1
inactive: [1] 18.5% | [2] 22.6% | [3] 14.6% | [4] -11.3% | [5] -2.5% | [6] -9.1%

Cc1c(N/C=C(\C#N)C(=O)c2ccc(Cl)cc2)c(=O)n(-c2ccccc2)n1C
inactive: [1] -8.15% | [2] 6.6% | [3] -7.25% | [4] 27.2% | [5] 2.35% | [6] 30.9%

Cc1cc(S(=O)(=O)Nc2n[nH]c(-c3ccc(Cl)cc3)n2)c(SSc2cc(Cl)c(C)cc2S(=O)(=O)Nc2n[nH]c(-c3ccc(Cl)cc3)n2)cc1Cl
inactive: [1] 34.5% | [2] 15.2% | [3] 27.8% | [4] 34.7% | [5] 30.6% | [6] 32.2%

N.N.N.N.N.O=S(=O)([O-])S(=O)(=O)[O-].[Co+3]
inactive: [1] 9.15% | [2] 16.4% | [3] 13% | [4] 23.2% | [5] -2.05% | [6] -9%

CC1CCC(C(C)C)C(NC(=O)c2cccnc2)C1 (stereo not given)
inactive: [1] 8.3% | [2] -7.45% | [3] -2.75% | [4] 13.9% | [5] 14.4% | [6] 8.75%

CCOC(=O)C(C#N)S(C)(=O)=O (stereo not given)
inactive: [1] 4.55% | [2] -6.55% | [3] 1.9% | [4] -35.3% | [5] -12.1% | [6] -1.6%

NC(=O)NCP(=O)(CNC(N)=O)CNC(N)=O
inactive: [1] -20% | [2] -7.3% | [3] -4.25% | [4] -20.4% | [5] 32.8% | [6] 4.95%

CC1=CC(O/C=C2\C(=O)OC3C=CCC23)OC1=O (stereo not given)
inactive: [1] -1.6% | [2] -32% | [3] 17.4% | [4] 4.05% | [5] -11.6% | [6] 0.55%

CCC(CC)CC1CCCCC1O (stereo not given)
inactive: [1] -30.7% | [2] -44% | [3] -46.9% | [4] -17.2% | [5] -48.7% | [6] -11.9%

O=[N+]([O-])c1cccc(Cc2nncc3ccccc23)c1
inactive: [1] 4.15% | [2] 35.9% | [3] 17.6% | [4] 0.05% | [5] 44.5% | [6] 17.7%

CCOC(=O)C(O)Cc1cnc2ccccc2n1 (stereo not given)
inactive: [1] -1.45% | [2] -13.3% | [3] -12.3% | [4] -13.3% | [5] -11.1% | [6] 7.55%

C=CCC(C#N)C1=CCCCC1 (stereo not given)
inactive: [1] -6.85% | [2] -26.6% | [3] -12.4% | [4] -4.3% | [5] -23.6% | [6] -5.75%

CC(C)(C)OC(=O)CC(O)c1ccccc1 (stereo not given)
inactive: [1] 3.8% | [2] -2.9% | [3] 3.65% | [4] -2.45% | [5] -3.7% | [6] 20.8%

Cc1cc(C)nc(NS(=O)(=O)c2ccc(Nc3c4ccccc4nc4c(C(=O)Nc5ccc(S(=O)(=O)N=C(N)N)cc5)cccc34)cc2)n1
inactive: [1] 24.1% | [2] 35.8% | [3] 30.9% | [4] 35.2% | [5] 19.6% | [6] 44.1%

C/C=N\n1c(C)c(C#N)c(C#N)c1N
inactive: [1] 8.6% | [2] 10.2% | [3] -23.6% | [4] -14.1% | [5] -21.7% | [6] -35.5%

Nc1cccc2c1-c1ccc([N+](=O)[O-])cc1C2=O
inactive: [1] 7.6% | [2] 18.4% | [3] -6.25% | [4] 5.5% | [5] 5.55% | [6] 4.25%

CN1CCCn2c(nc3ccccc3c2=O)C1
inactive: [1] -1.4% | [2] -4.65% | [3] -5.55% | [4] 14.5% | [5] -0.5% | [6] -4.35%

COC(=O)C(CO)NC(=O)C(CC(C)C)NC(=O)C(CC(C)C)NC(=O)OCc1ccccc1 (stereo not given)
inactive: [1] 34.6% | [2] 4.5% | [3] 16.6% | [4] 11.6% | [5] -5.1% | [6] 13.2%

O=C(CCN(CCC(=O)c1ccccc1)CCC(=O)c1ccccc1)c1ccccc1
inactive: [1] 22.2% | [2] 11.8% | [3] -5.05% | [4] -31.3% | [5] 0.9% | [6] 26.9%

O=C(O)c1ccncc1S(=O)(=O)O
inactive: [1] -20.6% | [2] -36.2% | [3] -24.3% | [4] -8.4% | [5] -23.5% | [6] -9.9%

O=C1OC(Cl)C=C1c1ccccc1 (stereo not given)
inactive: [1] 5.2% | [2] -7.35% | [3] -4.35% | [4] -36.5% | [5] -23.5% | [6] 0.65%

C/C(CC(=O)c1ccccc1)=C1\C(=O)NN(c2ccccc2)C1=O
inactive: [1] 60.5% | [2] 47.5% | [3] 67.7% | [4] 56.9% | [5] 64.6% | [6] 60.1%

CCOC(=O)C(C)(C)Oc1ccc2c(C)c(-c3ccc(Cl)cc3)c(=O)oc2c1
inactive: [1] -1.7% | [2] -26.4% | [3] -1.25% | [4] -41.2% | [5] -47.6% | [6] -10.9%

NC(=O)c1ccc(I)cc1
inactive: [1] 1.75% | [2] 9.3% | [3] 4% | [4] -30.1% | [5] -37% | [6] 8.25%

CC/C(CCC(=O)OC)=N/Nc1ccc([N+](=O)[O-])cc1[N+](=O)[O-]
inactive: [1] 4.05% | [2] 7.25% | [3] 6.9% | [4] -22.6% | [5] -5.9% | [6] -10.6%

CC(C)c1ccc2c(c1)CCC1C2(C)CCCC1(C)C(O)c1ccccc1 (stereo not given)
inactive: [1] 9.45% | [2] -6.65% | [3] 8.6% | [4] -17.1% | [5] 8.05% | [6] 32.1%

c1ccc2c(OCCSCCCCCCCCCCSCCOc3cccc4ccccc34)cccc2c1
inactive: [1] 18.9% | [2] -5.55% | [3] -2.25% | [4] 7.75% | [5] -3.6% | [6] -9.25%

CN(C)c1ccc(/C=c2\sc3nnc(Cc4ccccc4)n3c2=O)cc1
inactive: [1] -7.8% | [2] -13.6% | [3] -0.25% | [4] 11.1% | [5] 11.1% | [6] 1.35%

— PubChem BioAssay (NCI)
